Experimental data: PubChem BioAssay
Active and inactive are the calls of the source.

What was measured:
[1] = system: Human papillomavirus type 1a protein E7 (residues 44-93); test: HPV1a E7 fragment binders on microarrays, primary screen, biochemical, small-molecule microarray, residues 44-93, 635 nm fluorescence (AID 1108); details: small-molecule microarray binding, fluorescence 635 nm; higher = more signal;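 further: E7 fragment applied at 1 µg/mL in TBST for 1 h at 4 C; score combines spot fluorescence with its signal to noise ratio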
[2] = modulators of HCV replicon luciferase signal, primary screen, HCV replication inhibitor project, Huh7 cells, luciferase reporter (AID 1109); details: 48 h, higher = more signal;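 further: huh7 hepatoma cells harbouring a luciferase neomycin HCV replicon reporter; luciferase luminescence as measure of HCV replicon replication; test concentration not given here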
[3] = target: Left-right determination factor 2 (Homo sapiens) (UniProt O00292); test: LEFTY2 binders on small-molecule microarrays, primary screen, biochemical, small-molecule microarray, 635 nm fluorescence scan (AID 1110); details: LEFTY2 binding, higher = more signal
Sequence of Left-right determination factor 2 (Homo sapiens) (O00292 whole entry, looked up): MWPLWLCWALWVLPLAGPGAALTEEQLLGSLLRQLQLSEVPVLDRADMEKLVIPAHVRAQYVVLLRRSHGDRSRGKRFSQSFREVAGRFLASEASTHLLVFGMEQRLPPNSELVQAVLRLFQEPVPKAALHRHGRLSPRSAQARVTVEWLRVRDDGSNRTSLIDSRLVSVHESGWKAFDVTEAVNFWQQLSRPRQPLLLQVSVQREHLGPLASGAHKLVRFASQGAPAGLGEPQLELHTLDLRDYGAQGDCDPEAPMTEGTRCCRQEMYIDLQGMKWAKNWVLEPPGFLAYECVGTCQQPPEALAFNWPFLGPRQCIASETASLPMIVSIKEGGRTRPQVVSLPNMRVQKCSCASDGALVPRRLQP

[4] = target: Calmodulin-1 (Homo sapiens) (UniProt P0DP23); test: CALM1 binders on microarrays, EGTA buffer, profiling panel, biochemical, small-molecule microarray, Cy5-labelled CALM1 (AID 1111); details: Cy5-CALM1 binding fluorescence, higher = more signal;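 further: labelled calmodulin applied in Tris saline Tween buffer holding calcium plus EGTA and DTT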
[5] = target: Calmodulin-1 (Homo sapiens) (UniProt P0DP23); test: calcium-bound CALM1 binders on microarrays, profiling panel, artefact control for SMM control-protein annotation, biochemical, small-molecule microarray, Cy5-labelled CALM1, plus calcium (AID 1112); details: Cy5-CALM1 binding fluorescence, higher = more signal;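 further: score merges spot fluorescence with signal to noise from triplicate slides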
[6] = small-molecule microarray binders of probe aWnt5a, primary screen, biochemical, biotinylated probe, 635/667 nm fluorescence (AID 1113); details: higher = more signal;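 further: score merges 667 nm fluorescence intensity with signal-to-noise per printed feature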
[7] = small-molecule microarray binders of probe aShh, primary screen, biochemical, biotinylated probe, 635/667 nm fluorescence (AID 1114); details: higher = more signal;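 further: probe is biotin-labelled aShh protein from a stem cell growth factor screen; measures binding of labelled protein to compounds printed on the slide; score merges feature fluorescence at 667 nm with signal-to-noise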
[8] = small-molecule microarray binders of probe aNog, primary screen, biochemical, biotinylated probe, 635/667 nm fluorescence (AID 1115); details: higher = more signal;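 further: probe is biotinylated aNog protein used at 0.15 µg/mL for 1 h at 4 C; z-score combines 667 nm fluorescence of each spot with its signal to noise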
[9] = target: Torsin-1A-interacting protein 1 (Homo sapiens) (UniProt Q5JTV8); test: LAP1 binders from COS7 cell lysate, primary screen, small-molecule microarray, 635/667 nm fluorescence (AID 1116); details: COS7-hLAP1 lysate binding, 635 nm fluorescence, higher = more signal
Sequence of Torsin-1A-interacting protein 1 (Homo sapiens) (Q5JTV8 whole entry, looked up): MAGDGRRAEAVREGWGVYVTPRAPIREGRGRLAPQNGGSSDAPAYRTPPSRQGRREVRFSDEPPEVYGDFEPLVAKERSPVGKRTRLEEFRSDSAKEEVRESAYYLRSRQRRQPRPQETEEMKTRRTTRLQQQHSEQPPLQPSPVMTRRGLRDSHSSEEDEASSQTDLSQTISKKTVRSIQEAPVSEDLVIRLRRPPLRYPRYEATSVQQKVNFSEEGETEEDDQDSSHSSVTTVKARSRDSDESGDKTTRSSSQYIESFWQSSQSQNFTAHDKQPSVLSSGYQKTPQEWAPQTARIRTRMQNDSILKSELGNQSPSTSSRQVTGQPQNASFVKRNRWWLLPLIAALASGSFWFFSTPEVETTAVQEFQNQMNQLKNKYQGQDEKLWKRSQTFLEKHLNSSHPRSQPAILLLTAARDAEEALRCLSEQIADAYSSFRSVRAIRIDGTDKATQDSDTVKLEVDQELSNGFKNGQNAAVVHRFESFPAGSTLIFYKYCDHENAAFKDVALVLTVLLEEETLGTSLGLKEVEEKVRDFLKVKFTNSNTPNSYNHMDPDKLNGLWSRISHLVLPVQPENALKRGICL

[10] = target: Alpha-bungarotoxin (Bungarus multicinctus) (UniProt P60615); test: alpha-bungarotoxin binders on microarray, profiling panel, artefact control for SMM control protein annotation, biochemical, small-molecule microarray, Alexa647 label, 635/667 nm fluorescence (AID 1117); details: alpha-BTX-A647 binding fluorescence, higher = more signal
Sequence of Alpha-bungarotoxin (Bungarus multicinctus) (P60615 whole entry, looked up): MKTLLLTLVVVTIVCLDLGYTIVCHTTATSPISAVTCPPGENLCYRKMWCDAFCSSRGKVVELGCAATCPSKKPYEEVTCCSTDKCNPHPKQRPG

Albumin (Bos taurus) = Albumin (Bos taurus) (UniProt P02769); test: bovine serum albumin binders on microarray, profiling panel, artefact control for SMM control protein annotation, biochemical, small-molecule microarray, Alexa647 label, 635/667 nm fluorescence (AID 1118); details: BSA-A647 binding, fluorescence 635 nm, higher = more signal;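 further: score merges 667 nm emission intensity and signal-to-noise per printed compound spot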
Sequence of Albumin (Bos taurus) (P02769 whole entry, looked up): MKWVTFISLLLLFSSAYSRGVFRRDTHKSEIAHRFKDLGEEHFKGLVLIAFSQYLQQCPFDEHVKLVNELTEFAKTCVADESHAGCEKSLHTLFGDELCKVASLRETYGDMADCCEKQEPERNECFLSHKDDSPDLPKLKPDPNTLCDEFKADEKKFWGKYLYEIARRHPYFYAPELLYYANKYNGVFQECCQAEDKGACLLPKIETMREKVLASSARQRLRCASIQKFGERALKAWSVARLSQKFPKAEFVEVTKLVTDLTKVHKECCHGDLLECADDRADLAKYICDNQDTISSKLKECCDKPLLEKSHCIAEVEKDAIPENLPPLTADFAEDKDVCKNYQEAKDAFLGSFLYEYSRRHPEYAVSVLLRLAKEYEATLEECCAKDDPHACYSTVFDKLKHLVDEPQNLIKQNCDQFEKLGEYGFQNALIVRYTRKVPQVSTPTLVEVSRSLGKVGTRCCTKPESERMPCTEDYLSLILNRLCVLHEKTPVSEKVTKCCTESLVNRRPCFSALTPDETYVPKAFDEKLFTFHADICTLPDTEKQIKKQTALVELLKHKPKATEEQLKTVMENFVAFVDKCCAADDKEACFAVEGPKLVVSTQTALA

[11] = small-molecule microarray binders of probe aXIP, primary screen, biochemical, NeuroSMM set, 635/667 nm fluorescence (AID 1119); details: higher = more signal, called active from +8 up or from −8 down;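 further: probe is the protein aXip251-270 applied at 1 µg/mL to compound-printed slides; binding of probe to printed compounds measured as 667 nm fluorescence plus signal to noise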
[12] = small-molecule binders of probe aNOTCH3, primary screen, biochemical, small-molecule microarray, 635/667 nm fluorescence (AID 1120); details: higher = more signal;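 further: probe is a biotin-tagged antibody raised against NOTCH3 rather than NOTCH3 protein; score merges spot fluorescence near 667 nm with spot signal to noise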
[13] = small-molecule binders of probe aNOTCH2, primary screen, biochemical, small-molecule microarray, 635/667 nm fluorescence (AID 1121); details: higher = more signal;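 further: score merges feature fluorescence read at 667 nm with its signal to noise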
[14] = target: Carbonic anhydrase 2 (Homo sapiens) (UniProt P00918); test: CAII small-molecule binders, profiling panel, biochemical, small-molecule microarray, Alexa647-labelled CAII (AID 1122); details: CAII-A647 binding fluorescence, higher = more signal
[15] = COS7 lysate on small-molecule microarray, probe aHis, 635 nm (AID 1123); details: COS7 cell lysate, fluorescence, higher = more signal;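 further: z-score combines 667nm fluorescence intensity with signal-to-noise per printed compound spot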
[16] = compound binding in COS7 lysate, probe aLAP1, primary screen, cell lysate, small-molecule microarray (AID 1124); details: probe aLAP1, fluorescence, higher = more signal;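 further: lysate comes from COS7 cells expressing LAP1 and is applied at 0.3 µg/mL; score merges spot fluorescence near 667 nm with signal-to-noise over triplicate slides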
Sam68 (KHDRBS1) = test: Sam68 small-molecule binders, primary screen, biochemical, small-molecule microarray, 635 nm fluorescence (AID 1125); details: small-molecule microarray binding, higher = more signal;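 further: score merges 667 nm channel intensity with signal to noise over triplicate slides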
[17] = system: Chordin-like protein 2 (CHRDL2); test: CHRDL2 small-molecule binders, primary screen, biochemical, small-molecule microarray, 635 nm fluorescence (AID 1126); details: small-molecule microarray binding, fluorescence 635 nm; higher = more signal;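 further: printed compound slides probed with Chrdl2 protein at 4 µg/mL for 1 h at 4 C; score merges 667 nm emission intensity with signal to noise over three replicate slides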
[18] = target: Concanavalin-A (Canavalia ensiformis) (UniProt P02866); test: ConA small-molecule binders, primary screen, artefact control for SMM control protein annotation, biochemical, small-molecule microarray, Alexa647 label, 635 nm (AID 1127); details: ConA-A647 binding fluorescence, higher = more signal;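 further: z combines 667 nm emission intensity with signal-to-noise across three replicate slides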
Sequence of Concanavalin-A (Canavalia ensiformis) (P02866 whole entry, looked up): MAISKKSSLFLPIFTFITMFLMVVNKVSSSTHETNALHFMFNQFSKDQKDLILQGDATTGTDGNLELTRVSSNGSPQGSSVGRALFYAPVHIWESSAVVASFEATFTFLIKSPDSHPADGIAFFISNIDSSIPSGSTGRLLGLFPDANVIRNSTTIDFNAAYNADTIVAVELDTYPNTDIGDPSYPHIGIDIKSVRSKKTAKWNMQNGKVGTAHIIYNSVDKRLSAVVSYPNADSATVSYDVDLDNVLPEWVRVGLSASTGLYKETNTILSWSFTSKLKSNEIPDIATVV

SMILES	composite z-score [1]	z-score [2]	composite z-score [3]	composite z-score [4]	composite z-score [5]	composite z-score [6]	composite z-score [7]	composite z-score [8]	composite z-score [9]	composite z-score [10]	composite z-score (Albumin (Bos taurus))	composite Z-score [11]	composite z-score [12]	composite z-score [13]	composite z-score [14]	composite z-score [15]	composite z-score [16]	composite z-score (Sam68 (KHDRBS1))	composite z-score [17]	composite z-score [18]
O=C1c2ccccc2[C@](Cc2ccccc2I)(C(=O)NCC(F)(F)F)[C@H](c2ccc(CO)cc2)N1C1CCCCC1	1.27	-1.21	0.133	1.53	0.486	-0.0405	0.0611	0.128	-0.229	1.51	0.689	0.328 (inactive)	-0.0026	-0.0956	0.729	2.31	0.326	1.31	0.227	1.16
CC(CO)N1C(=O)[C@@H]2[C@H]3C(=O)OCC=C[C@H]3OC23C=CCN(C(C)(C)C)C(=O)[C@@H]13 (stereo not given in full)	-1.89	-0.619	-0.7	-0.119	-0.72	0.308	-0.289	-0.158	-1.13	0.193	-0.0964	1.03 (inactive)	-0.242	-0.125	0.852	-0.856	-0.604	-1.05	-0.508	0.251
CN1C(=O)C2C=CC(C(O)c3cccc4ccccc34)N(N3CCCCC3)C2C1=O (stereo not given)	0.817	-0.474	0.349	2.23	1.02	-0.027	-0.0055	1.04	2.45	1.67	0.918	0.353 (inactive)	0.246	0.0502	0.586	2.75	0.59	1.31	-0.227	1.17
[N-]=[N+]=NCc1ccccc1C[C@@]1(C(=O)NCc2ccccc2)N=C(c2ccc(OCCCO)cc2)O[C@@H]1c1ccccc1N=[N+]=[N-]	1.41	-2.26	-0.346	1.31	0.845	0.0839	0.108	1.29	1.45	0.937	0.428	-0.126 (inactive)	-0.102	-0.0527	0.301	-0.0255	0.472	1.06	-1.06	0.725
[N-]=[N+]=NCc1ccccc1C[C@]1(C(N)=O)N=C(c2ccc(OCCCO)cc2)O[C@H]1c1ccccc1	1.45	-2.07	-1.1	0.637	0.784	0.0003	0.14	0.581	2.27	0.623	0.96	-0.524 (inactive)	0.073	-0.1	0.82	2.67	0.525	0.976	-1.03	0.533
CC(C)C(=C=CC[C@H](O)c1cccc(OCCO)c1)C[C@H](O)c1cc(Cl)cc(Cl)c1O	0.851	-0.583	0.155	-0.0005	-0.698	-0.126	0.23	0.0083	0.488	0.986	0.773	-0.0673 (inactive)	0.0916	-0.154	0.374	1.14	0.0431	0.801	-0.331	0.943
COC(=O)[C@@]1(Cc2ccccc2)[C@H]2c3cc(C(=O)N(C)C)n(CCN4CNCC4=O)c3C[C@H]2CN1C(=O)c1ccccc1	-0.5	0.188	-1.47	2.98	-2.29	0.401	0.0183	1.99	4.42	3.12	0.984	0.0052 (inactive)	0.571	0.37	0.826	-0.325	1.26	-0.764	-1.16	-1.42
COc1ccc([Si](C)(C)[C@H]2[C@H](CC(=O)N(CCO)Cc3ccccc3)O[C@@]3(C(=O)N(Cc4cccc(N5CCOC5=O)c4)c4ccccc43)[C@@H]2C)cc1	0.671	-4.06	0.498	0.107	-0.48	-0.154	-0.147	-0.318	0.0843	0.429	-0.255	0.897 (inactive)	-0.0288	-0.104	0.591	1.1	0.735	1.3	0.623	0.995
CCOC(=O)C1CCCCN1 (stereo not given)	0.728	0.417	0.4	-0.178	-0.483	0.312	0.444	0.144	0.488	0.54	0.351	0.104 (inactive)	0.77	0.435	0.175	0.437	0.471	0.983	0.47	0.562
CO[C@]12C=C(Br)[C@@H](C[C@@H]1c1cccc(C)c1)[C@@]1(CO1)C2=O	0.194	-3.39	0.334	-0.426	-0.83	-0.247	-0.2	-0.0852	-0.373	-0.157	0.223	0.379 (inactive)	-0.0311	-0.132	0.354	0.288	-0.071	0.189	0.306	0.123
COC(=O)[C@@]1(Cc2ccccc2)[C@H]2c3cc(C(=O)N(C)C)n(Cc4c(CO)[nH]cc(C)c4=O)c3C[C@H]2CN1C(=O)c1ccccc1	-0.0355	-0.898	-0.0086	0.278	0.0907	0.108	0.061	1.05	0.37	0.218	0.96	0.546 (inactive)	0.163	-0.0351	0.777	1.35	-0.056	0.432	-0.26	0.295
COCCCNC(=O)[C@@]1(Cc2ccccc2N=[N+]=[N-])COC(c2ccc(OCCCO)cc2)=N1	1.44	-0.899	0.185	1.43	0.414	0.0165	0.284	0.747	2	2.18	0.538	0.889 (inactive)	0.125	-0.0928	0.31	2.27	0.398	1.05	-0.938	1.1
COCCOC(=O)N1C(=O)[C@@]2(c3cc(C#CC4(O)CCCCCC4)ccc31)[C@H](c1ccc(O)cc1)N1[C@H](c3ccccc3)[C@H](c3ccccc3)OC(=O)[C@H]1[C@@H]2C(=O)NC[C@H](O)c1ccccc1	1.05	-1.03	0.951	0.896	0.524	-0.0339	0.14	0.0896	1.6	1.76	0.179	0.534 (inactive)	-0.0133	0.0296	0.522	2.46	1.46	1.3	0.97	1.02
O=C(CS)NCCCCCNC(=O)[C@@H]1C[C@@H]2C(=O)N3CCC[C@H]3C(=O)N2[C@@H]1c1cccc(OCCO)c1	1.42	-0.367	-0.429	1.39	-1.29	-0.073	-0.16	-0.565	1.76	1.14	-0.105	1.11 (inactive)	-0.284	-0.258	0.747	2.18	0.503	0.246	0.712	0.91
CCCC[C@@H]1C[C@H]1[C@@H](NC(=O)Cc1ccccc1)c1ccc(-c2ccccc2)cc1	1.24	-0.783	-0.319	0.538	0.588	-0.0276	0.0098	-0.0503	0.487	0.263	0.83	0.378 (inactive)	-0.006	-0.0242	0.66	2.02	-0.273	0.214	-0.436	0.453
NC(N)=NCCCn1cc(CNC(=O)[C@@H](N)Cc2ccccc2)nn1	-0.15	-0.332	0.566	-0.806	-0.458	-0.128	-0.0146	0.0472	0.984	0.0071	0.0958	0.79 (inactive)	0.0126	-0.0279	0.948	0.96	0.155	-0.103	0.57	-0.739
